“And” between values parts separate entries of the source, which are not always exact repeats. Identical values can stand only once. Hit rate of the full screen: of about 5,500 compounds, about 2,000 (36%) were called active. Roughly 18% stayed inconclusive and do not appear here. No stated cut-off is given here; in the data, active means normalized growth mostly below about 0.91 (no sharp cut-off); inconclusive means no clear call, values can overlap the other calls; inactive means mostly above about 0.92. Some of the results follow.
Assay: chemical genetic growth profiling, strain panel (AID 1159580);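 further: tested at 20 µM; growth read once vehicle control cultures reached saturation at 30 °C; 1 = growth at the plate median or of vehicle wells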
Conditions: S. cerevisiae deletion strains, growth OD

Measured: normalized growth

CCOC(=O)OC(C)OC(=O)C1N2C(=O)C(NC(=O)[C@H](N)c3ccccc3)C2SC1(C)C (some centres undefined)
inactive: locus YAL013W, strain DEP1, stronger effect = lower value 0.98 | locus YAL021C, strain ccr4, stronger effect = lower value 0.986 | locus YAL026C, strain drs2, stronger effect = lower value 0.981 | locus YAL030W, strain snc1, stronger effect = lower value 0.98 | locus YBL061C, strain skt5, stronger effect = lower value 0.978 | locus YBR009C, strain hhf1, stronger effect = lower value 0.992 | locus YBR021W, strain FUR4, stronger effect = lower value 1.03 | locus YBR023C, strain chs3, stronger effect = lower value 0.986 | locus YBR171W, strain sec66, stronger effect = lower value 0.968 | locus YBR229C, strain ROT2, stronger effect = lower value 0.961 | locus YBR231C, strain swc5, stronger effect = lower value 0.987 | locus YBR279W, strain paf1, stronger effect = lower value 0.989 | locus YCL011C, strain gbp2, stronger effect = lower value 0.965 | locus YCL016C, strain dcc1, stronger effect = lower value 0.993 | locus YCL029C, strain bik1, stronger effect = lower value 0.988 | locus YCL061C, strain MRC1, stronger effect = lower value 0.998 | locus YCL069W, strain vba3, stronger effect = lower value 0.998 | locus YCR088W, strain abp1, stronger effect = lower value 0.985 | locus YDL005C, strain med2, stronger effect = lower value 0.983 | locus YDL035C, strain GPR1, stronger effect = lower value 0.984 | locus YDL040C, strain nat1, stronger effect = lower value 0.989 | locus YDL074C, strain BRE1, stronger effect = lower value 0.917 | locus YDL101C, strain DUN1, stronger effect = lower value 0.97 | locus YDL134C, strain PPH21, stronger effect = lower value 0.998 | locus YDL185W, strain tfp1, stronger effect = lower value 0.975 | locus YDL192W, strain arf1, stronger effect = lower value 0.985 | locus YDR001C, strain nth1, stronger effect = lower value 0.983 | locus YDR069C, strain doa4, stronger effect = lower value 0.993 | locus YDR101C, strain arx1, stronger effect = lower value 0.962 | locus YDR137W, strain rgp1, stronger effect = lower value 0.994 | locus YDR159W, strain sac3, stronger effect = lower value 1 | locus YDR162C, strain NBP2, stronger effect = lower value 0.989 | locus YDR195W, strain ref2 0.985 | locus YDR297W, strain sur2, stronger effect = lower value 0.977 | locus YDR318W, strain mcm21, stronger effect = lower value 0.992 | locus YDR334W, strain swr1, stronger effect = lower value 0.943 | locus YDR335W, strain msn5, stronger effect = lower value 0.979 | locus YDR388W, stronger effect = lower value 0.991 | locus YDR392W, strain spt3, stronger effect = lower value 0.946 | locus YDR502C, strain sam2, stronger effect = lower value 0.99 | locus YEL003W, strain gim4, stronger effect = lower value 0.98 | locus YEL037C, strain rad23, stronger effect = lower value 0.987 | locus YEL061C, strain CIN8 (second series), stronger effect = lower value 0.984 | locus YEL061C, strain CIN8, stronger effect = lower value 0.976 | locus YER015W, strain faa2, stronger effect = lower value 0.981 | locus YER016W, strain bim1, stronger effect = lower value 0.99 | locus YER110C, stronger effect = lower value 0.982 | locus YER111C, strain swi4, stronger effect = lower value 0.985 | locus YER155C, strain BEM2 (second series), stronger effect = lower value 0.995 | locus YER155C, strain BEM2, stronger effect = lower value 0.992 | locus YER167W, strain BCK2, stronger effect = lower value 0.997 | locus YFR010W, strain ubp6, stronger effect = lower value 0.977 | locus YGL078C, strain dbp3, stronger effect = lower value 0.974 | locus YGL086W, strain mad1, stronger effect = lower value 0.966 | locus YGL167C, strain pmr1, stronger effect = lower value 0.991 | locus YGL173C, strain kem1, stronger effect = lower value 0.975 | locus YGL227W, strain vid30, stronger effect = lower value 0.993 | locus YGL240W, strain doc1, stronger effect = lower value 0.984 | locus YGL248W, strain PDE1, stronger effect = lower value 0.969 | locus YGL253W, strain hxk2, stronger effect = lower value 0.971 | locus YGR135W, strain pre9, stronger effect = lower value 1.04 | locus YGR252W, strain gcn5, stronger effect = lower value 0.945 | locus YHR013C, strain ard1, stronger effect = lower value 0.967 | locus YHR027C, strain rpn1, stronger effect = lower value 0.963 | locus YHR030C, strain SLT2, stronger effect = lower value 0.996 and 1.02 | locus YHR079C, strain IRE1 (second series), stronger effect = lower value 0.993 | locus YHR079C, strain IRE1, stronger effect = lower value 0.98 | locus YHR094C, strain hxt1, stronger effect = lower value 0.984 | locus YHR129C, strain ARP1, stronger effect = lower value 0.993 | locus YHR142W, strain chs7, stronger effect = lower value 0.954 | locus YHR200W, strain rpn10, stronger effect = lower value 0.997 | locus YIL066C, strain RNR3, stronger effect = lower value 0.944 | locus YIL073C, strain SPO22, stronger effect = lower value 0.966 | locus YIL125W, strain kgd1, stronger effect = lower value 0.995 | locus YIR030C, strain dcg1, stronger effect = lower value 0.986 | locus YJL092W, strain hpr5, stronger effect = lower value 0.994 | locus YJL095W, strain BCK1 (second series), stronger effect = lower value 0.994 | locus YJL095W, strain BCK1, stronger effect = lower value 0.949 and 0.988 | locus YJL115W, strain asf1, stronger effect = lower value 0.974 | locus YJL129C, strain trk1, stronger effect = lower value 1.01 | locus YJL134W, strain LCB3, stronger effect = lower value 0.992 | locus YJL154C, strain vps35, stronger effect = lower value 0.989 | locus YJL164C, strain tpk1, stronger effect = lower value 0.975 | locus YJL166W, strain qcr8, stronger effect = lower value 0.971 | locus YJL168C, strain set2, stronger effect = lower value 0.984 | locus YJL187C, strain SWE1 (second series), stronger effect = lower value 0.935 | locus YJL187C, strain SWE1, stronger effect = lower value 0.989 | locus YJR043C, strain POL32, stronger effect = lower value 0.98 | locus YJR066W, strain TOR1, stronger effect = lower value 0.966

From PubChem BioAssay AID1159580 (chemical genetic matrix, 2015)
